Hits are enriched below; roughly 3.5% of the tested compounds scored in any of these assays.
DNMT1 block – human DNMT1 methyltransferase inhibitors, primary screen, biochemical, molecular beacon, fluorescence, HinP1I cleavage, uHTS | inhibition (reported as % activation of signal), % at 10 µM | hit rate 0.83% among 360,000 | AID 588458, 2011; in the data active means inhibition above about 50%
rCAG binder – binders of r(CAG) RNA repeats, primary screen, biochemical, fluorescence | r(CAG) RNA repeat, TO-PRO-1 dye displacement fluorescence | inhibition, % at 3 µM | hit rate 1.3% among 370,000;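 active means inhibition above the plate cutoff, the mean of all test compounds on that plate plus 3 SD, cut at about 35% in these data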;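 further: 0% = DMSO alone and 100% = 100 µM mitoxantrone as full dye displacement; higher means more dye released from RNA so lower well fluorescence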
MBD2 inh – inhibitors of MBD2 binding to methylated DNA, primary screen, biochemical, TR-FRET, DNA-binding domain, human; Methyl-CpG-binding domain protein 2 (Homo sapiens), Q9UBB5; MBD2 binding to methylated oligonucleotide; inhibition, % at 4.4 µM; hit rate 0.31% among 370,000; AID 686964, 2013; in the data active means inhibition above about 13%
UHRF1 MBD2 ctr – UHRF1 methylated DNA binding inhibitors, primary screen, counter-screen for MBD2 inhibitor project, biochemical, TR-FRET, human UHRF1, single concentration; E3 ubiquitin-protein ligase UHRF1 (Homo sapiens), Q96T88; UHRF1 binding to methylated oligo; inhibition, % at 4.4 µM; hit rate 0.75% among 370,000; AID 687016, 2013; in the data active means inhibition above about 21%;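 further: UHRF1 SRA domain binding a hemimethylated CpG hairpin DNA probe; 0% = median of test compound wells and 100% = reference inhibitor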
LEDGF integ inh – blockers of LEDGF/p75-dependent integrase strand transfer – biochemical, TR-FRET, high throughput, primary screen. hit rate 0.64% among 370,000. HIV-1 integrase (with human LEDGF/p75). TR-FRET IN-LEDGF/p75 DNA integration, Eu/Cy5. AID 743269, 2014. inhibition, % at 3.7 µM;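 active means inhibition above the screen-wide mean plus 3 SD, cut at about 13% in these data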;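 further: signal is the Cy5 over europium emission ratio at 671 and 618 nm; 0% = plate median of compound wells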
PG9 Ab binder – binders of HIV-1 gp120 antibody PG9, primary screen, biochemical, TR-FRET. HIV-1 gp120 / PG9 antibody interaction. TR-FRET gp120-PG9 antibody binding. inhibition, % at 6.7 µM. hit rate 0.43% among 360,000; in the data active means inhibition above about 8.5%
Beacon interf DR – spectral interference with molecular beacon fluorescence, dose response, artefact control for DNMT1 inhibitor project, biochemical, fluorescent molecular beacon; shares compounds with DNMT1 block; spectral interference counter-screen; IC50, µM; 200 tested, under 10 active; AID 602382, 2012; call rule not given here
DNMT1 confirm – DNMT1 methyltransferase inhibitor retest, confirmation, biochemical, molecular beacon, fluorescence, single concentration | hit rate 8% among 2,300 | shares compounds with DNMT1 block | AID 602385, 2012 | inhibition, % at 10 µM | DNMT1 molecular beacon HinP1I cleavage;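 active means average inhibition of at least 30% in the single-concentration confirmation test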
DNMT1 interf – counter-screen for DNMT1 inhibitors: spectral interference; AID 602387; shares compounds with DNMT1 block; DNMT1 molecular beacon spectral interference counterscreen, fluorescence 485/520; hit rate 1% among 2,300; activation (fluorescence interference), % at 10 µM;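 active means activation of at least 30% at 10 µM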;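 further: DNMT1 catalytic domain with a HinP1I cleavage step and a FAM/dabcyl DNA beacon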
An asterisk follows results filed as active.

For COC(=O)C1=COC(OC2OC(CO)C(O)C(O)C2O)C2C1C=CC2(O)CO (stereo not given) the results were DNMT1 block 90*, rCAG binder 2, MBD2 inh 2, UHRF1 MBD2 ctr 21, LEDGF integ inh 10, PG9 Ab binder -1, DNMT1 confirm 3 and DNMT1 interf -1.
Nc1nnc(SCC(=O)Nc2cccc(S(N)(=O)=O)c2)s1 was read as DNMT1 block 92*, rCAG binder 3, MBD2 inh -2, UHRF1 MBD2 ctr 2, LEDGF integ inh 2, PG9 Ab binder -1, DNMT1 confirm 3 and DNMT1 interf 4.
CCn1nc([N+](=O)[O-])c(C(C#N)c2nc3ccccc3n2C)c(Cl)c1=O (stereo not given) was read as DNMT1 block -3, rCAG binder 20, MBD2 inh -3, UHRF1 MBD2 ctr -4, LEDGF integ inh -1 and PG9 Ab binder -1.
For O=C(CSc1nnc(Nc2ccccc2F)s1)NCc1ccco1 the results were DNMT1 block 76*, rCAG binder 13, MBD2 inh -6, UHRF1 MBD2 ctr 1, LEDGF integ inh 1, PG9 Ab binder 0, DNMT1 confirm 2 and DNMT1 interf -2.
For COC(=O)C[C@H]1CC[C@@H]2[C@@H](COc3ccc(NC(=O)Nc4ccccc4OC)cc3C(=O)N2C)O1 the results were rCAG binder 4, MBD2 inh -4, UHRF1 MBD2 ctr -3 and LEDGF integ inh -2.
Screening COc1ccc(C(C)=O)c(OCC(=O)NCCC2=CCCCC2)c1 returned DNMT1 block 5, rCAG binder 0, MBD2 inh -1, UHRF1 MBD2 ctr 2, LEDGF integ inh 1 and PG9 Ab binder 1.
O=C1NC2c3c(I)sc(I)c3C(=O)C2O1 (stereo not given) was read as DNMT1 block 22, rCAG binder -4, MBD2 inh 3, UHRF1 MBD2 ctr -5, LEDGF integ inh 1 and PG9 Ab binder 1.
Screening C[C@H](CCC(=O)N(c1ccccc1)c1ccccc1)CC1CCCCC1 returned rCAG binder 2, MBD2 inh -1, UHRF1 MBD2 ctr -1 and LEDGF integ inh -3.
For CCN(CC)S(=O)(=O)c1ccc(/C=C/C(=O)OCC(=O)NCc2ccco2)cc1 the results were DNMT1 block 64*, rCAG binder 18, MBD2 inh 8, UHRF1 MBD2 ctr 7, LEDGF integ inh 1, PG9 Ab binder -1, DNMT1 confirm 4 and DNMT1 interf 6.
Screening CC1(C)CC2(CCCN(CC(O)(c3ccccc3)c3ccccc3)C2)CCO1 (stereo not given) returned DNMT1 block 94*, rCAG binder -8, MBD2 inh 0, UHRF1 MBD2 ctr 2, LEDGF integ inh -3, PG9 Ab binder 2, DNMT1 confirm 4 and DNMT1 interf 3.
Screening C/C(=N\NC(=O)c1cc(O)cc(O)c1)c1ccc(NC(=O)Cc2ccccc2)cc1 returned DNMT1 block 85*, rCAG binder 20, MBD2 inh 12, UHRF1 MBD2 ctr 46*, LEDGF integ inh 16*, PG9 Ab binder -2, Beacon interf DR >99, DNMT1 confirm 51* and DNMT1 interf -2.
CCN(CC)S(=O)(=O)c1cccc(C(=O)NC(C(=O)NC2=NCCS2)C(C)C)c1 (stereo not given) was read as DNMT1 block 0, rCAG binder 0, MBD2 inh -2, UHRF1 MBD2 ctr 8, LEDGF integ inh 3 and PG9 Ab binder 2.
COc1ccc(C(=O)CC(=O)C(=O)Nc2ccc(C)c(Cl)c2)cc1 was read as DNMT1 block 4, rCAG binder 13, MBD2 inh 1, UHRF1 MBD2 ctr -3, LEDGF integ inh 1 and PG9 Ab binder -1.
`O=C(CSc1nc(-c2ccc(F)cc2)nc2c1Cc1ccccc1O2)Nc1cccc(C(=O)O)c1` gave DNMT1 block 99*, rCAG binder 22, MBD2 inh 9, UHRF1 MBD2 ctr 5, LEDGF integ inh -2, PG9 Ab binder 0, DNMT1 confirm 6 and DNMT1 interf -14.
For CCOCCCNC(=O)c1ccccc1SCC the results were DNMT1 block 52*, rCAG binder -1, MBD2 inh 1, UHRF1 MBD2 ctr 2, LEDGF integ inh -3, PG9 Ab binder -3, DNMT1 confirm 3 and DNMT1 interf 7.
Screening COc1cc(NC(C)=O)ccc1-c1cc2ccccc2oc1=O returned DNMT1 block -10, rCAG binder 7, MBD2 inh 0, UHRF1 MBD2 ctr 0, LEDGF integ inh -4 and PG9 Ab binder 0.
`O=c1cc(-c2ccsc2)oc2cc(-c3ccc4c(c3)OCO4)ccc12` gave DNMT1 block 61*, rCAG binder 4, MBD2 inh -3, UHRF1 MBD2 ctr 6, LEDGF integ inh 0, PG9 Ab binder 1, DNMT1 confirm 0 and DNMT1 interf -1.
`O=C(c1cccc(Oc2ccccc2)c1)N1CCC(Oc2cccnc2)CC1` gave rCAG binder -2, MBD2 inh -3, UHRF1 MBD2 ctr -3 and LEDGF integ inh 2.
Screening Cc1cccc(NC(=S)NC2CC3CCCC(C2)N3Cc2cccs2)c1 (stereo not given) returned DNMT1 block 84*, rCAG binder -3, MBD2 inh 2, UHRF1 MBD2 ctr -4, LEDGF integ inh 4, PG9 Ab binder -2, DNMT1 confirm 3 and DNMT1 interf 1.
`COc1ccccc1CCNC(C)CCc1ccc(O)cc1` (stereo not given) gave DNMT1 block 68*, rCAG binder 1, MBD2 inh -4, UHRF1 MBD2 ctr 0, LEDGF integ inh 2, PG9 Ab binder -2, DNMT1 confirm 11 and DNMT1 interf 3.

From PubChem
